High-throughput results: PubChem, several laboratories
Most compounds without a hit are left out; they make up all but 3.9% or so of the library.
BoNT-F LC inh = BoNT F light chain protease inhibition | Multiplex microsphere protease cleavage assay, flow cytometry | inhibition, % at 10 µM | 0.22% of 360,000 active | AID 588497; in the data active = inhibition above about 35%, passing the limit was not always enough; inconclusive = no clear call, values can overlap the other calls
BH1578 lux ind = induces V. cholerae light production without autoinducers. V. cholerae BH1578 lux reporter, luminescence, 6 h. activation, % at 18.7 µM. 0.16% of 350,000 active; in the data active = activation mostly above about 9.7%, no sharp cut-off; inconclusive = no clear call, values can overlap the other calls; inactive = mostly below about 3.7%
Bead autofluor = counter-screen for toxin protease inhibitors: compound fluorescence. compound autofluorescence counterscreen, microsphere flow cytometry; hits give high values. fluorescence intensity (no concentration beside the values). 3.1% of 360,000 active; in the data active = fluorescence intensity above about 16000; inconclusive = no clear call, values can overlap the other calls
Anthrax LF inh2 = anthrax lethal factor protease inhibition. inhibition, % at 10 µM. AID 588501. multiplex microsphere protease cleavage assay, LF. 0.12% of 360,000 active. P15917
MazF activator = MazEF (E. coli) toxin RNase activation | P0AE70 | FAM/BHQ RNA-DNA oligo cleavage fluorescence, 5 h | activation, % at 20 µM | 0.32% of 350,000 active; in the data active = activation above about 50%
Target sequence (P0AE70 whole entry, looked up): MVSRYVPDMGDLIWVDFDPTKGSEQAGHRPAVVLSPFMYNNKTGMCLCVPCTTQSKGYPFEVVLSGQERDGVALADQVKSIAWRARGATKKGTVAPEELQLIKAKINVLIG
BoNT-A LC inh2 = inhibitors of Botulinum neurotoxin A light chain protease; AID 588499; 0.17% of 360,000 active; multiplex microsphere protease substrate cleavage, flow cytometry; inhibition, % at 10 µM
Large screens that a line does not name were inactive; ! = not confirmed by another sample. Cut-off read from the data, not from the text of the source, unless noted: active = inhibition above about 30%; inconclusive = no clear call, values can overlap the other calls; inactive = below that.

O=C(c1ccco1)c1cc2c(ccc3ccccc32)oc1=O	Bead autofluor 22410
CCN(CC)S(=O)(=O)c1cc(NC(=O)COC(=O)CCc2nc3ccccc3s2)ccc1C	Bead autofluor 22825, BoNT-A LC inh2 inconclusive
CC(=O)NC1C(=O)N(CC(C)C)c2ccccc21 (centres undefined)	Bead autofluor 21274
CCS(=O)(=O)c1nc(S(=O)(=O)c2ccc(Cl)cc2)c(N2CCC(O)CC2)s1	none
O=C(Nc1ccc(Cl)cc1C(=O)Nc1ccc(Br)cn1)c1ccco1	Bead autofluor 20162
COc1ccc2nc(SCC(N)=O)[nH]c2c1	Bead autofluor 22930, BoNT-A LC inh2 inconclusive
CC(C)(C)CC(=O)Nc1nnc(CCc2ccccc2)s1	BoNT-F LC inh inconclusive
CCc1ccc(NC(=O)CN(c2cccc(C)c2)S(C)(=O)=O)cc1	Bead autofluor 23603
Cn1c(=O)[nH]c(=O)c2c1nc(N1CCCCC1)n2CC(O)COc1ccc([N+](=O)[O-])cc1 (centres undefined)	BoNT-F LC inh inconclusive
CC(C)OP(=O)(OC(C)C)C(NC(=O)c1ccc(Br)cc1)c1ccccc1 (centres undefined)	Bead autofluor 21425
CCc1nc(Nc2ccc3c(c2)OCCO3)c2oc3ccccc3c2n1	Bead autofluor 17390
Cc1ccc(N=C2NC(=O)CS2)cc1	none
CC(C)c1cc(C(N)=O)c(NC(=O)C2CCC2)s1	Bead autofluor 21955
O=C(c1ccncc1)N1CCN(S(=O)(=O)c2cccc(F)c2)CC1	none
CCOC(=O)N1CCC(NC(=O)C2CCN(S(=O)(=O)c3cccs3)CC2)CC1	Bead autofluor 20126
CC1CC(C)(C)CC2(C1)NC(=O)N(CC(=O)NCc1ccccc1F)C2=O (centres undefined)	none
Cc1cc(-c2nc(C)c(-c3nnc(SCC(=O)Nc4ccc(Cl)cc4)n3C)s2)no1	none
CN(C)c1ccc(-c2noc(C3CCN(S(=O)(=O)c4ccc(C(=O)O)cc4)CC3)n2)cc1	Bead autofluor 22586, BoNT-A LC inh2 inconclusive
Oc1ccc2ccccc2c1C=Nc1cc(C(F)(F)F)ccc1N1CCCC1	MazF activator active
N#C/C(=C/C1=C(N2CCOCC2)C(=C/c2ccccc2)/CC1)C(=O)Nc1ccccc1F	none
CSc1ncccc1C(=O)Nc1cccc(S(=O)(=O)N2CCCCCC2)c1	none
CCc1ccc(NC(=O)CSc2nc3c(c(=O)n(C)c(=O)n3C)n2C)cc1	none
COc1cc2cc(C(c3nnnn3C3CCCC3)N3CCCCC3)c(=O)[nH]c2cc1OC (centres undefined)	Bead autofluor 19432
COc1nc2ccccc2c(=O)n1-c1ccc(Cl)cc1	none
C=CCn1c(N)c(C(=O)NC2CCCCC2)sc1=S	Bead autofluor 23947
COc1ccc(OC)c(N/C=C2/CCCCC2=O)c1	Bead autofluor 21967
CC(C)(C)OC(=O)N[C@H](C(=O)OC(C)(C)C)c1ccc2c(c1)OCO2	none
CCc1nnc(NC(=O)C2CCN(c3nc(C)cc(C)n3)CC2)s1	Bead autofluor 24756
CCN1C(=O)[C@H]2[C@@H](c3ccc(OC)cc3)N[C@]3(CCCN(Cc4ccc(Br)cc4)C3=O)[C@H]2C1=O	none
COC(=O)c1oc2c(c1C)C(=O)CC(C)(C)C2	none
O=C1NC[C@H](CCCCN2C[C@H](Cc3ccccc3)N(CC3CCCCC3)C(=O)C2=O)N(CC2CCCCC2)C1=O	none (no result: BH1578 lux ind, MazF activator)
COc1ccc(CCNC2CC(=O)N(CCc3ccccc3)C2=O)cc1 (centres undefined)	none
O=C(OCCN1CCOCC1)c1ccc(Cl)cc1Cl	BoNT-F LC inh inconclusive
Cc1sc(NC(=O)CSc2nnc(CCNC(=O)c3cccs3)n2C)nc1-c1ccccc1	none
Cc1ccc(S(=O)(=O)NCC(=O)NC2CCCCCC2)cc1	none
O=C(COC(=O)c1cnccn1)NCc1ccccc1	Bead autofluor 20877
O=C(Nc1cccc(C(F)(F)F)c1)C1CCCN1S(=O)(=O)c1cccc2cccnc12 (centres undefined)	Bead autofluor 20787, BoNT-A LC inh2 inconclusive
O=C(NCc1ccco1)c1cc2n(n1)C(C(F)(F)F)CC(c1ccc(Br)cc1)N2 (centres undefined)	none
Cc1ccc(Sc2ccc(NC(=O)c3ccc(S(C)(=O)=O)cc3Cl)cc2)cc1	Bead autofluor 21237, BoNT-A LC inh2 inconclusive
COc1ccc(NC(=O)c2ccc(-n3cccn3)nc2)cc1	Bead autofluor 22260
O=C(Nc1ccccc1-c1nnc(SCc2ccc(Cl)cc2)o1)c1ccccc1	Bead autofluor 22262
CC(=O)Nc1nonc1-c1nc2ccccc2n1CCC#N	none
Cc1cc(C)cc(OCc2nnc(SCC(=O)c3ccccc3)o2)c1	Bead autofluor 19614, BoNT-A LC inh2 inconclusive
COc1ccc2c(c1)c1nc3ccccc3nc1n2CCCN1C(=O)c2ccccc2C1=O	MazF activator 698
NS(=O)(=O)c1ccc(CCNC(=O)c2cccnc2)cc1	Bead autofluor 20577
CS(=O)(=O)c1ccc(C(=O)Nc2ccc(N3CCCCC3)cc2)c(Cl)c1	none
COCc1cc(C)nc(SCC(=O)Nc2nc(C)cs2)c1C#N	none
